Some test systems named below: HCT-15 colon; HT29 colon; SNB-75 CNS; SNB-19 CNS; U251 CNS; PC-3 prostate; SK-MEL-5 melanoma; UACC-62 melanoma; LOX IMVI melanoma; SK-MEL-28 melanoma.
Experiment in all cases: NCI-60 one-dose screen, 48 h (100 = growth as untreated, 0 = no growth, -100 = all killed)
What all share (conditions): 10 µM unless noted

About 83,000 compounds went through this panel and 20% of them were active in at least one assay; those are over-represented in the sample as a whole.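 Method: cells in 96-well plates; compound added at one concentration; 48 h incubation; percent growth measured; values under 10 scored active.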 Unmarked numbers belong to inactive results. Activity calls are given as the source filed them.

For the compound `NC(=O)OCCn1cc(-c2nc(-c3c[nH]c4ncccc34)cs2)c2ccccc21`, the growth in the assay on HCT-15 colon was 28%; in the assay on HT29 colon, 8.34% (active); with SNB-75 CNS, 10.6%; with SNB-19 CNS, 42.2%; in the assay with U251 CNS, 20%; with PC-3 prostate, 33.2%. Besides, the growth is 18.5% with SK-MEL-5 melanoma, 32.9% in the assay with UACC-62 melanoma, 30.1% with LOX IMVI melanoma and 61.7% in the assay on SK-MEL-28 melanoma.

For `COc1ccc(C2=Nc3c/c(=C\c4c(O)[nH]c5cc(Cl)ccc45)ccc3=N2)cc1`, the growth in the assay on HCT-15 colon is 55.8%; in the assay on HT29 colon, 39.8%; in the assay on SNB-75 CNS it was 41.6%; in the assay on SNB-19 CNS, 95.1%; in the assay on U251 CNS, 74.3%; with PC-3 prostate it was 43.3%. Also, the growth in the assay on SK-MEL-5 melanoma is 60.7%; in the assay on UACC-62 melanoma, 67.5%; in the assay with LOX IMVI melanoma, 90.6%; with SK-MEL-28 melanoma, 47%.

With `COC(=O)Cc1nc(C#N)c(N(C)C)o1`, the growth with HCT-15 colon is 99.4%; with HT29 colon, 106%; with SNB-75 CNS, 78.5%; with SNB-19 CNS it was 96.1%; with U251 CNS, 98.8%; in the assay on PC-3 prostate, 99.4%. Moreover, the growth in the assay on SK-MEL-5 melanoma is 102%; in the assay with UACC-62 melanoma it was 87.6%; in the assay with LOX IMVI melanoma, 97.7%; with SK-MEL-28 melanoma, 104%.

In the case of `O=C(Cn1nnc2ccccc21)Nc1ccc(-c2nc3ccccc3s2)cc1`, the growth with HCT-15 colon is 91.5%; with HT29 colon, 101%; with SNB-75 CNS, 106%; in the assay on SNB-19 CNS, 103%; with U251 CNS, 89.6%; in the assay with PC-3 prostate, 83.3%. In addition, the growth was 74.3% in the assay on SK-MEL-5 melanoma, 97.1% in the assay with UACC-62 melanoma, 84.2% in the assay with LOX IMVI melanoma and 102% with SK-MEL-28 melanoma.

Regarding `O=C(Cn1nnc2ccccc21)N/N=C/c1ccccc1F`, the growth with HCT-15 colon was 106%; in the assay on HT29 colon, 99.5%; with SNB-75 CNS it was 95.2%; in the assay with SNB-19 CNS it was 103%; in the assay with U251 CNS it was 97.1%; in the assay on PC-3 prostate, 96%. Further, the growth with SK-MEL-5 melanoma was 102%; in the assay with UACC-62 melanoma, 88.5%; with LOX IMVI melanoma it was 101%; with SK-MEL-28 melanoma it was 108%.

On to `COc1ccc2nc(SCC(=O)Nc3ccccc3C)[nH]c2c1`, for which the growth in the assay with HCT-15 colon is 99.8%; with HT29 colon, 109%; with SNB-75 CNS, 82.5%; in the assay on SNB-19 CNS it was 95%; with U251 CNS it was 93.5%; in the assay with PC-3 prostate, 84.5%. Moreover, the growth in the assay on SK-MEL-5 melanoma was 95.7%; in the assay with UACC-62 melanoma, 84.5%; with LOX IMVI melanoma, 95.6%; in the assay on SK-MEL-28 melanoma it was 95.8%.

For `CCOC(=O)c1c2c(n3c1NCC3)-c1ccccc1C2=O`, the growth with HCT-15 colon was 99.3%; in the assay on HT29 colon it was 98.1%; with SNB-75 CNS it was 83.5%; in the assay with SNB-19 CNS it was 99.3%; with U251 CNS, 101%; with PC-3 prostate, 91.1%. Also, the growth with SK-MEL-5 melanoma is 93.3%; with UACC-62 melanoma, 98.6%; in the assay on LOX IMVI melanoma, 97.9%; in the assay with SK-MEL-28 melanoma, 103%.

On to `CCn1cc(CNc2ccc(C(=O)Nc3cc4cc(OC)c(OC)cc4c(C)n3)cc2)c(C)n1`, for which the growth is 23.1% with HCT-15 colon; 54.1% with HT29 colon; 77.1% in the assay with SNB-75 CNS; 90% with SNB-19 CNS; 71% in the assay with U251 CNS; 18.6% in the assay with PC-3 prostate. The growth with SK-MEL-5 melanoma is 1.46% (active); in the assay on UACC-62 melanoma, 6.57% (active); in the assay on LOX IMVI melanoma, 23.9%; in the assay on SK-MEL-28 melanoma, 50.4%.

Take `COc1ccc(OC)c(Nc2nnc(-c3ccc(Cl)cc3)o2)c1`: the growth in the assay on HCT-15 colon was 96%; with HT29 colon, 48.9%; in the assay with SNB-75 CNS, 59.4%; in the assay on SNB-19 CNS, 58.4%; with U251 CNS, 2.55% (active); in the assay with PC-3 prostate, 88.4%. Also, the growth in the assay on SK-MEL-5 melanoma was 104%; in the assay with UACC-62 melanoma, 97.5%; in the assay on LOX IMVI melanoma, 73.8%; in the assay on SK-MEL-28 melanoma, 102%.

In the case of `O=C(N/N=C/c1ccc(O)cc1O)c1ccc(Nc2ccnc(C(F)(F)F)c2)cc1`, the growth in the assay on HCT-15 colon is 39.7%; in the assay on HT29 colon it was 58.6%; in the assay on SNB-75 CNS, 62.2%; with SNB-19 CNS it was 32%; with U251 CNS, 24.6%; with PC-3 prostate it was 50.2%. Besides, the growth in the assay with SK-MEL-5 melanoma is 20.7%; with UACC-62 melanoma, 11.7%; in the assay with LOX IMVI melanoma, 12.9%; with SK-MEL-28 melanoma, 60.7%.

For `N/C(=N\c1nc2ccccc2s1)NC(=NC1CCCCC1)NC1CCCCC1`, the growth with HCT-15 colon is 1.34% (active); in the assay with HT29 colon, 6.19% (active); in the assay with SNB-75 CNS, 23.1%; in the assay with SNB-19 CNS, 4.28% (active); with U251 CNS it was -56.2% (active); in the assay with PC-3 prostate, 24.2%. Also, the growth is -74.8% (active) with SK-MEL-5 melanoma, 52.8% with UACC-62 melanoma, -100% (active) in the assay on LOX IMVI melanoma and -73.8% (active) in the assay with SK-MEL-28 melanoma.

Take `CN1CCN(Cc2ccc(NC(=O)c3cncc(C#Cc4cncc5[nH]ncc45)c3)cc2C(F)(F)F)CC1`: the growth with HCT-15 colon was 10.6%; with HT29 colon it was 11.1%; in the assay on SNB-75 CNS, 20%; in the assay on SNB-19 CNS, 45.5%; in the assay with U251 CNS, 25.1%; with PC-3 prostate, 1.19% (active). Also, the growth was 13.2% in the assay with SK-MEL-5 melanoma, -49.2% (active) with UACC-62 melanoma, -90% (active) in the assay with LOX IMVI melanoma and -15.2% (active) in the assay with SK-MEL-28 melanoma.

As to `COc1ccc(OC)c(-c2cn3nc(-c4c[nH]c5ccc(Br)cc45)sc3n2)c1`, the growth was 24.6% in the assay on HCT-15 colon; 10% in the assay with HT29 colon; 45% with SNB-75 CNS; 75.4% with SNB-19 CNS; 36.9% in the assay with U251 CNS; 40.9% in the assay with PC-3 prostate. The growth was 75.3% in the assay with SK-MEL-5 melanoma, 50.1% in the assay on UACC-62 melanoma, -50.5% (active) in the assay with LOX IMVI melanoma and 59.5% with SK-MEL-28 melanoma.

Values taken from PubChem BioAssay (NCI).
